Source: PubChem BioAssay
Shown are actives, neighbours in structure and some others; about 3.5% of the full set was active somewhere.
C8 TRAIL sens: caspase-8 TRAIL sensitization. NB7+C8 cells + TRAIL, ATPlite viability luminescence. AID 624354. 360,000 tested, 1% active. inhibition (viability loss, TRAIL sensitization), % at 10 µM;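 active = compounds causing at least 50% loss of cell viability in the single-dose screen, relative to plate controls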
HSP90 refold inh: blocks HSP90-mediated luciferase refolding in reticulocyte lysate. Rabbit reticulocyte lysate, luciferase refolding luminescence, 3 h. inhibition, % at 5.6 µM. 290,000 tested, 0.91% active;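 active = inhibition above the screen-wide mean plus 3 SD, computed separately per campaign, cut at about 16% in these data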;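 note: inhibitors lower the luminescence because luciferase stays unfolded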
Platelet DG rel: modulates dense granule release in human platelets; inhibition, %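 (compounds screened at 7.5 µM in platelet-rich plasma)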; human platelet-rich plasma, SFLLRN dense granule ATP release, luminescence; AID 1663; 300,000 tested, 0.22% active;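 active = mean replicate score, as percent of positive control, at or above 50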
PPC-1+TRAIL kill: PPC-1 cancer cell killing with TRAIL present; 220,000 tested, 0.41% active; cell killing (% activity), % at 4 µM or 5 µM; PPC-1 cells + TRAIL, ATPLite viability luminescence;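 active = cell killing above 50% in the first pass at 4 µM, then a duplicate retest at 5 µM averaging 50% or more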
TWEAK-Fn14 inh: blocks TWEAK-Fn14 interaction in a reporter cell assay. TWEAK-stimulated Fn14 reporter cells, luciferase luminescence, 8 h. inhibition, % at 10 µM. 360,000 tested, 2% active; in the data active = inhibition above about 50%
TROY NFkB inh: TROY signaling inhibition. inhibition, % at 10 µM. Q293 LMP1-TROYcd NF-kB luciferase reporter, 4 h. 360,000 tested, 0.98% active. AID 1347056;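 active = compounds whose plate-normalised and pattern-corrected inhibition of the luciferase reporter signal at the single screening dose is 50% or more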
Numbers stand for hits; i = inactive; nt = no result shown.

SMILES	C8 TRAIL sens	HSP90 refold inh	Platelet DG rel	PPC-1+TRAIL kill	TWEAK-Fn14 inh	TROY NFkB inh
Cc1cccc(-n2c(N)cc(=O)nc2SCC(=O)Nc2nnc(CC(C)C)s2)c1	nt	i	i	i	nt	nt
O=C(Nc1ccc2c(c1)CCC2)c1c(F)cccc1Cl	i	i	i	i	i	i
Cc1cc(C(=O)COC(=O)c2ccccc2O)c(C)n1CC1CCCO1 (centres undefined)	87	nt	nt	nt	106	90
Cc1ccc(-c2nnc(-c3cccc4ccccc34)o2)cc1	53	nt	nt	nt	i	i
O=C(CCCn1c(=S)[nH]c2ccsc2c1=O)Nc1ccc(F)cc1	i	nt	nt	nt	i	i
Cc1ccc(CNc2ncnc3ccc(-c4ccoc4C)cc23)o1	i	nt	nt	nt	65	i
[O-]/[N+](=C/c1ccco1)c1ccccc1	i	i	i	nt	i	i
CCNc1nc(-c2cc(C)n(Cc3ccco3)c2C)cs1	i	i	i	i	i	i
CCc1cc[n+](C2=C([O-])c3ccccc3C(=O)/C2=N\S(=O)(=O)c2cccs2)cc1	i	i	i	i	i	i
CC(CCc1ccccc1)NC(=O)CCNC(=O)c1ccccc1Cl (centres undefined)	i	nt	nt	nt	i	i
O=C(Cc1cccs1)NCCSc1c(-c2ccc(Cl)cc2)[nH]c2ccccc12	i	i	i	i	81	51
COc1ccc(NC(=S)NNc2ccc([N+](=O)[O-])cc2S(=O)(=O)Nc2ccc(C)cc2C)cc1	i	i	i	i	i	i
CC(C)Sc1cc(Cl)nc(NC(=O)Nc2ccccc2)n1	90.5	i	i	nt	i	i
Cc1cc(-c2csc(NC(=O)c3ccc(=O)[nH]c3)n2)c(C)n1Cc1ccco1	i	i	i	i	58	i
CCn1c(=O)cc(OCC(=O)NCCCN2CCCC2=O)c2ccccc21	i	i	i	nt	i	i
O=C(c1ccccc1)N1CCN(c2ccc(N3CCOCC3)nn2)CC1	i	nt	i	nt	i	i
COc1ccc(C2c3c(-c4cc(Cl)c(C)cc4O)n[nH]c3C(=O)N2Cc2cccnc2)cc1OC (centres undefined)	i	i	72	i	i	i
C=CCN=c1scc(-c2ccc3c(c2)NC(=O)CO3)n1/N=C(\C)c1ccccn1	i	i	nt	i	66	i
Cc1ccccc1CC(=O)NC1CCCCCC1	i	i	i	nt	87	i
C/C(=N\O)c1ccco1	i	nt	nt	nt	i	i
O=C(CNC(=O)c1ccccc1F)N/N=C/c1cc(Br)ccc1OC(=O)/C=C/c1ccco1	53	i	i	i	i	i
Cc1ccc(NC(=O)c2ccsc2)cc1NS(C)(=O)=O	i	i	i	nt	i	i
CCOc1cccc2cc(-c3nnc(NCc4ccco4)s3)c(=O)oc12	55	i	i	i	i	i
CCN1C(=O)S/C(=C/c2ccc(Sc3nc4ccccc4[nH]3)o2)C1=O	i	i	i	i	79	i
Cc1cc(C)n2c(Nc3ccc4c(c3)OCCO4)c(-c3cc4ccccc4o3)nc2n1	i	nt	nt	nt	96.7	85.5
SMILES	C8 TRAIL sens	HSP90 refold inh	Platelet DG rel	PPC-1+TRAIL kill	TWEAK-Fn14 inh	TROY NFkB inh
CN1CCN(CC(O)COc2ccc(OCC(O)CN3CCN(C)CC3)cc2)CC1 (centres undefined)	i	i	i	i	i	i
COc1ccc(-c2nc(CS(=O)CC(=O)NC3CCC(C)CC3)c(C)o2)cc1OC (centres undefined)	i	i	i	nt	i	i
S=C(Nc1ccccc1)N1CCCCCC1	i	i	i	i	i	i
COCCCNC(=O)/C(C#N)=C/c1cc(C)[nH]c1C	i	i	i	i	i	i
CCC(=O)N1CCc2cc(S(=O)(=O)CCC(=O)NCCc3ccccc3)ccc21	i	i	i	i	i	i
Cc1cccc(CNc2ncnc3ccc(-c4ccoc4)cc23)c1	i	nt	nt	nt	94	55
CCOc1ccc2nc(NC(=O)c3cccc(N4C(=O)CCC4=O)c3)sc2c1	56	nt	nt	nt	i	i
CC(=O)Nc1cccc(N(C)S(C)(=O)=O)c1	i	i	i	i	i	i
Cc1ccc(C(=O)Nc2cccc(NC(=O)c3ccc(C)c([N+](=O)[O-])c3)n2)cc1[N+](=O)[O-]	i	i	i	nt	i	i
COc1ccccc1C1CCN(C(=O)c2ccccc2)CC1	i	i	i	nt	i	i
Oc1ccc(C[C@H]2CN([C@@H](Cc3ccc(O)cc3)CN3CCC[C@@H]3CN3C(=S)NC[C@@H]3Cc3ccccc3)C(=S)N2CC2CCCCCC2)cc1	i	nt	nt	nt	61	i
Cc1c(C(=O)N2CCOCC2)sc2nc(-c3ccccc3)cn12	i	i	i	i	i	i
CC(=O)Oc1ccc(N2C(=O)c3cccc4c([N+](=O)[O-])ccc(c34)C2=O)cc1	i	i	i	nt	i	55
CC(C)C[C@H]1CN(CCCC[C@H]2CNC(=O)C(=O)N2CCc2ccc(O)cc2)C(=O)C(=O)N1CCc1ccccc1	i	nt	nt	nt	i	i
Cc1c(P(=S)(c2ccccc2)c2ccccc2)[n+]2ccccc2n1CCc1ccccc1	52.7	nt	nt	nt	i	i
COc1cc2c(cc1OC)CN(S(=O)(=O)c1cccc(F)c1)CC2	i	i	i	nt	i	i
CCOC(=O)C1CCCN(c2ncnc3c2cnn3-c2cccc(C)c2)C1 (centres undefined)	i	i	i	i	i	i
Nc1nnn(CC(=O)N/N=C/C=C/c2ccccc2)n1	i	i	i	i	i	i
S=C(Nc1ccccc1)N1CCN(C2CCCCC2)CC1	i	i	i	i	i	60
COc1ccc(C2C(C(=O)N3CCN(c4ccccc4)CC3)c3ccccc3C(=O)N2C)cc1 (centres undefined)	59	i	i	i	i	i
O=C(Nc1ccc(Cl)cc1)Nc1cccc2nsnc12	i	i	i	i	56	i
O=C(NCc1ccco1)C(c1ccc(F)cc1)N(C(=O)Cc1cccs1)c1cccnc1 (centres undefined)	i	i	i	i	i	i
COc1ccc(/C=C/C(=O)Nc2ccccc2C(=O)N2CCCC2)cc1	i	i	i	i	i	i
Cc1ccc2[nH]c3c(N4CCc5ccccc5C4)ncnc3c2c1	i	i	i	i	63	i
COc1cc2nc(NC(=O)c3ccc(F)cc3Cl)sc(=O)c2cc1OC	i	i	i	nt	64	i
C=C(C)CN(CC)C(=O)Cn1cnc2c(oc3ccccc32)c1=O	i	i	i	nt	i	54
CC1(C)NC(=O)N(CC(=O)OCC(=O)c2ccc(Br)s2)C1=O	i	nt	nt	nt	i	i
O=C(CSC1=NCCS1)Nc1ccnc2ccccc12	i	i	i	i	52	i
COc1ccc(CN(C(=O)Cc2cccs2)C(C(=O)NC2CCCC2)c2ccncc2)cc1 (centres undefined)	i	i	i	i	i	i
COC(=O)c1ccc(N=NNc2ccc(C(=O)OC)cc2)cc1	i	16	i	i	i	i
